Data taken from PubChem BioAssay (NCI).
Compounds without any hit were thinned out: in the full panel of roughly 83,000, 20% have a hit.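 Each cell line was grown in a 96-well plate and treated with one concentration of compound for 48 hours. Values below 10 were considered active.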 A number with no mark means an inactive call. Activity calls are given as the source filed them.

How the values were obtained:
Test in all cases: NCI-60 one-dose screen, 48 h (100 = growth as untreated, 0 = no growth, -100 = all killed)
Conditions in all cases: 10 µM unless noted
[1] = system: T-47D breast
[2] = system: BT-549 breast
[3] = system: MDA-MB-435 melanoma
[4] = system: SW-620 colon
[5] = system: MCF7 breast
[6] = system: HCT-116 colon
[7] = system: HCC-2998 colon
[8] = system: KM12 colon

Structure (SMILES) | growth [1] | growth [2] | growth [3] | growth [4] | growth [5] | growth [6] | growth [7] | growth [8]
CN1CCC(=C2c3ccccc3C=Cc3ccccc32)CC1 | 72.6% | 113% | 80.2% | 81.1% | 80.5% | 66.3% | 92.5% | 94.4%
COc1ccc(C2CC(c3cnccn3)=NN2)cc1OC (stereo unspecified) | 98.7% | 83.1% | 117% | 109% | 92.8% | 85.7% | 99.4% | 109%
CCCCCCNc1cc(C)nc2ccc(OC)cc12 | 52.1% | 75.5% | 64.6% | 68.7% | 58.8% | 28.5% | 48.4% | 66.3%
NC(=O)c1c(NC(=O)c2ccccn2)sc2c1CCC(=O)C2 | 5.3% (active) | 5.57% (active) | 21.3% | 14.7% | 39.1% | 9.08% (active) | 81% | 6.82% (active)
CC(C)(O)c1cccc(F)c1 | 140% | 104% | 103% | 103% | 98.4% | 93.8% | 105% | 103%
O=C(Nc1ccc(N2CCCCC2)c(Cl)c1)c1ccc(Br)o1 | 63% | 81.2% | -95.4% (active) | 74.2% | 49.9% | 84.3% | 111% | 70.1%
COc1cc2oc3cc(C)oc(=O)c3c2cc1OC | 89.8% | 109% | 97.7% | 103% | 98% | 90.4% | 92.4% | 105%
O=S(=O)(Cc1ccccc1)c1nc2ccccc2s1 | 76.4% | 35.8% | 49% | 26.3% | 30.5% | 9.47% (active) | 103% | 93%
O=C(c1ccccc1)c1ccc(Cl)c([N+](=O)[O-])c1 | 71.5% | 106% | 89.5% | 16.8% | 91.3% | 45.2% | 88.4% | 106%
N#Cc1c(NC(=O)c2ccc(Br)cc2)sc2c1CCCC2 | 47.2% | 52.2% | -22.8% (active) | 19.2% | 13.1% | 22.3% | 68.6% | 25.3%
COc1ccc(/C=C2\COc3ccc(O)c(O)c3C2=O)c(OC)c1 | 48% | 57.8% | 21% | 64% | 31.2% | 59.4% | 104% | 45%
Cc1cccc(-c2cc(O)c(C(=O)N3CCOCC3)s2)c1 | 18.9% | 51.2% | -50% (active) | 28% | 19.5% | 27.7% | 63.2% | 25.5%
O=C(O)CC1Sc2ccccc2NC1=O (stereo unspecified) | 111% | 118% | 104% | 103% | 255% | 100% | 106% | 104%
CN1CCN(CCCOc2ccc3nc(Nc4cc(Cl)cc(Cl)c4)ccc3c2)CC1 | -68.6% (active) | -43.2% (active) | -87.1% (active) | -82.1% (active) | -89.2% (active) | -78.2% (active) | -89.2% (active) | -88.7% (active)
C=C(C)[C@@H]1CC[C@@]2(C(=O)O)CC[C@]3(C)C(CCC4[C@@]5(C)CCC(OS(=O)(=O)c6ccccc6)C(C)(C)C5CC[C@]43C)C12 (stereo partly specified) | 34.9% | 58.9% | 59.4% | 48.8% | 50.6% | 25.7% | 33.9% | 31.4%
CCNCCNc1cc(-c2ccc(F)cc2)c(C#N)c2nc3ccccc3n12 | 21.3% | 70.9% | -62.7% (active) | 10.8% | 35.4% | 24.5% | 53.5% | 66.4%

Structure (SMILES) | growth [1] | growth [2] | growth [3] | growth [4] | growth [5] | growth [6] | growth [7] | growth [8]
O=C1Nc2ccccc2SC1C1SC(=S)N(Cc2ccccc2)C1=O (stereo unspecified) | 24.1% | 42.4% | 0.237% (active) | 20.9% | 17.8% | 42.8% | 136% | -48.5% (active)
CCN(CC)c1ccc(Nc2ccc(CC(=O)c3ccccc3)cc2)cc1 | 74.3% | 82.4% | 80.2% | 89.9% | 83.6% | 82.4% | 94.9% | 74.9%
O=C1Nc2ccc(Cl)cc2/C1=N/N=C/c1c[nH]c2ccccc12 | 73.4% | 93.5% | 87% | 79.2% | 71.1% | 75.6% | 101% | 68.1%
CC(=O)c1sc(-c2ccccc2)cc1N | 83% | 101% | 94.1% | 96.5% | 97.7% | 98.8% | 99.4% | 104%
Cc1[nH]c(-c2nc3ccccc3[nH]2)c(C)c1C(=O)NNc1ccc(Cl)cc1 | 85.1% | 105% | 97.8% | 99.6% | 87.6% | 94% | 108% | 95.5%
Cc1c(C(=O)O)nnn1-c1nccs1 | 90.4% | 96.4% | 96.2% | 94% | 99.6% | 89.5% | 113% | 98.8%
COc1ccc(/C=C2\C=C(c3ccccc3)N(CCc3ccccc3)C2=O)cc1OC | 8% (active) | 80.1% | 36% | 56% | 34.4% | 32.8% | 73.3% | 64%
CN(C)c1ccc(/C=C2\C=C(c3ccccc3)N(CCc3ccccc3)C2=O)cc1 | 82.3% | 71.3% | 95.3% | 61.4% | 60% | 42.2% | 75.5% | 89.8%
Clc1ccc(-c2nnc(-c3ccco3)o2)cc1 | 99.2% | 101% | 89.7% | 99.5% | 95.2% | 87.3% | 94.4% | 106%
Cc1c2c(cn1Cc1ccccc1)CCc1cn[nH]c1-2 | 90.3% | 96.5% | 26.8% | 95.8% | 81.5% | 89.5% | 86.1% | 78.8%
CC1=CC(=O)C(C(C)C)=CC1=Nc1cc(Br)c(O)c(Br)c1 | 75.5% | 26.4% | -11.7% (active) | 27.3% | 23.2% | 1.14% (active) | -43.5% (active) | -1.83% (active)
COc1ccc(-c2cncnc2N)cc1OC | -95.7% (active) | 99.2% | 104% | 101% | 103% | 94.8% | 103% | 109%
CC1(C)N=C(N)N=C(N)N1c1cccc(CN)c1 | 102% | 94.6% | 104% | 98.4% | 95.9% | 91.3% | 100% | 101%
O=C1NCC(=O)N(Cc2ccco2)[C@H]1Cc1ccccc1 | 88% | 95.5% | 104% | 107% | 91.5% | 95.9% | 109% | 103%
COc1ccc(/C(C)=C(\c2ccc(Cl)cc2)c2ccc(OCCCN(C)C)cc2)cc1F | 67.5% | 88.3% | 29.4% | 38.3% | 13% | 21.2% | 48.2% | 29.2%
CN(C)CN1CCN(c2ccc3nc(-c4ccc5nc(-c6ccc(C(F)(F)F)cc6)[nH]c5c4)[nH]c3c2)CC1 | 61.4% | 86.2% | 40.9% | 27% | 9.58% (active) | 23.8% | 84.7% | 26.5%
